# High-throughput results deposited in PubChem by several laboratories.
# STAT3 inh: reduces IL-6 driven STAT3 reporter signal; inhibition, % at 5.5 µM; hit rate 0.89% among 190,000; AID 862; U3A cells, IL-6 STAT3-luciferase reporter, luminescence; host cell line lacks STAT1;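 active = inhibition above the mean inhibition across all screened compounds plus 3 SD, cut at about 44% in these data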;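 note: 0% = DMSO only wells and 100% = 100 µM nifuroxazide control wells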
# STAT1 inh: inhibitors of IFN-gamma induced STAT1 signaling. NIH 3T3 STAT1-luciferase reporter, luminescence. AID 920. inhibition, % at 5.5 µM. hit rate 0.35% among 200,000;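 active = inhibition above a set limit, the mean inhibition across all tested compounds plus 3 SD, cut at about 34% in these data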;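 note: 0% = IFN-gamma with DMSO and 100% = IFN-gamma with 300 µM nifuroxazide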
# Platelet DG rel: platelet dense granule release activity; inhibition, %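 (compounds screened at 7.5 µM in platelet-rich plasma)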; hit rate 0.22% among 300,000; human platelet-rich plasma, SFLLRN dense granule ATP release, luminescence;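 active = mean replicate score, as percent of positive control, at or above 50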
# C8 TRAIL sens: caspase-8 TRAIL sensitization. AID 624354. inhibition (viability loss, TRAIL sensitization), % at 10 µM. hit rate 1% among 360,000. NB7+C8 cells + TRAIL, ATPlite viability luminescence;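 active = compounds causing at least 50% loss of cell viability in the single-dose screen, relative to plate controls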
# PPC-1+TRAIL kill: kills PPC-1 cancer cells in the presence of TRAIL; PPC-1 cells + TRAIL, ATPLite viability luminescence; cell killing (% activity), % at 4 µM or 5 µM; hit rate 0.41% among 220,000; AID 1443;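 active = cell killing above 50% in the first pass at 4 µM, then a duplicate retest at 5 µM averaging 50% or more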;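 note: plate controls were cells with TRAIL plus DMSO for no effect and medium-only wells lacking cells for full effect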
# The depositor's hits bear a star; · = no result shown. Most compounds without a hit are left out; they make up all but 1.6% or so of the library.
SMILES,STAT3 inh,STAT1 inh,Platelet DG rel,C8 TRAIL sens,PPC-1+TRAIL kill
NC(=O)c1c(NC(=O)c2cc3ccccc3o2)sc2c1CCC2,35.0,-88.3,5.3,49.6*,27.5
O=c1oc2cc(OCc3c(F)cccc3Cl)ccc2cc1-c1ccccn1,15.5,-13.1,1.8,-3.9,·
Cc1ccc(NC(=S)c2nc3ccccc3s2)cc1,6.7,-37.0,0.3,43.9*,26.2
O=C(NCC(=O)N1CCCC1)NN=Cc1ccccc1O,·,·,·,10.2,·
CCC(C)(C)c1ccc(Oc2ccc(N)cc2)cc1,81.3*,69.6*,0.9,22.8,7.8
CCOC(=O)c1cnc(-n2nc(C)cc2C)nc1N(C)C,30.3,-13.9,3.2,49.6*,43.8
CC12C(=O)N(c3nccs3)C(=O)C1(C)C1CCC2O1 (centres undefined),·,·,·,-6.6,·
N/C(=N\N=C\c1ccc([N+](=O)[O-])cc1)c1nonc1N,·,·,33.0,-3.4,13.5
CCOc1ccc(N(CC(=O)NC2CCCCC2)C(=O)CCCC(=O)Nc2ccccn2)cc1,·,·,-0.4,10.4,·
CCN(CC)c1ccc(N=Nc2nn(C)c(C)c2[N+](=O)[O-])cc1,20.6,-88.2,12.1,63.1*,41.9
COc1ccc(-c2c(C#N)c(N)nc3c2CCC3)cc1,19.8,1.0,-9.0,-7.1,9.3
Cc1cc(/C(N)=N/OC(=O)c2ccccc2Cl)no1,·,·,·,61.2*,37.2
CCCCn1c(SCC(=O)c2c(N)n(C3CC3)c(=O)[nH]c2=O)nc2cc(S(N)(=O)=O)ccc21,·,·,·,2.0,·
COc1ccc(-c2nc3ccccn3c2NCc2ccc3c(c2)OCO3)cc1,5.2,-9.7,2.1,21.2,22.5
Cc1c(Cl)cccc1Nc1nc(N)nc(CSCCO)n1,12.1,-2.2,9.4,-12.7,-21.6
C[C@@H](CO)NC(=O)c1nc[nH]c1C(=O)N[C@H](C)c1ccccc1,·,·,·,2.9,·
CC(NC(=O)Nc1nnc(C(F)(F)F)s1)(C(F)(F)F)C(F)(F)F,81.5*,62.5*,8.0,51.0*,8.4
CSc1ccc(/C=C/c2ccc3cccc(O)c3n2)cc1,15.4,-7.1,13.0,53.4*,15.1
O=C(CN1C(=O)NC2(CCCC2)C1=O)NNC(=O)c1ccc(F)cc1,·,·,25.5,-9.4,·
CCN1CCN(C2=C(NS(=O)(=O)c3ccc(C)cc3)C(=O)c3ccccc3C2=O)CC1,·,·,16.3,52.0*,·
Nc1nccc(-c2cc(-c3ccc(Cl)cc3Cl)no2)n1,·,·,22.1,68.8*,36.1
CC1CC(=O)NN=C1c1ccc(NCCO)c([N+](=O)[O-])c1 (centres undefined),18.5,5.8,88.5*,0.1,3.5
COc1cccc(/C=N/Nc2nn3cnnc3c3ccccc23)c1,31.6,9.8,19.3,63.8*,37.3
O=C(c1ccccc1)c1ccc2cc(O)ccc2c1,·,·,70.5*,19.4,·
O=C(NC(=S)Nc1ccc(Br)cn1)c1cccs1,-84.1,-111.8,16.7,65.3*,16.7
SMILES,STAT3 inh,STAT1 inh,Platelet DG rel,C8 TRAIL sens,PPC-1+TRAIL kill
O=C(N/C(=C/c1ccc(Cl)cc1)c1nc2ccccc2[nH]1)c1ccco1,-6.0,-6.4,16.8,-0.1,12.0
COc1cc(/C=N/NC(=O)c2ccoc2C)ccc1O,13.3,-42.2,11.9,-3.5,18.1
COc1ccccc1C#Cc1cnc2c(c1)C(=O)N([C@H](C)CO)C[C@@H](C)[C@@H](CN(C)C(=O)c1ccc3c(c1)OCO3)O2,·,·,·,9.3,·
CN(C)c1ccc2nc3ccc(=[N+](C)C)cc-3sc2c1,17.8,-112.6,11.9,55.5*,67.2*
Cc1ccc(S(=O)ONc2cccc(NOS(=O)c3ccc(C)cc3)c2)cc1 (centres undefined),·,·,·,-19.8,·
O=C(N/N=C/c1ccc([N+](=O)[O-])o1)c1cc(-c2ccc(-c3ccccc3)cc2)nc2ccccc12,9.1,-16.8,7.4,86.5*,79.9*
CC1=CN2C(=N)/C(=C/c3ccc(Sc4ccc(C)cc4)o3)C(=O)N=C2S1,-10.1,-8.0,-5.8,22.0,25.9
C[C@@H]1CN([C@H](C)CO)C(=O)CCCn2nncc2CO[C@H]1CN(C)CC1CC1,·,·,·,0.9,·
CC(C)c1ccc(-n2nnnc2SCc2nc(N)nc(N)n2)cc1,·,·,·,-7.7,·
O=C(c1ccco1)N1CCN(C(=O)c2ccco2)CC1,·,·,·,-7.7,·
CCCCCN=C(N)N/N=C/c1c[nH]c2ccc(OC)cc12,·,·,-0.3,94.1*,·
Cc1cccc(NC(=S)NC(=O)C(c2ccccc2)c2ccccc2)n1,-0.3,-1.3,1.6,-13.4,·
COc1ccc(CN2C(=O)CN(S(C)(=O)=O)CC2(C)C(=O)NCc2ccccc2)cc1OC (centres undefined),·,·,·,6.8,·
CC1CCN(c2ccc(NC(=O)c3ccc([N+](=O)[O-])o3)cc2)CC1,·,·,0.4,94.0*,·
Cc1nc(CSc2nnc(C)s2)cs1,5.0,0.3,4.6,2.7,87.3*
CCOC(=O)[C@]12CCCC=C1N(Cc1ccco1)C(=O)[C@H](CC(=O)NCc1cccc3ccccc13)C2,·,·,·,-5.9,·
CCOC(=O)C1=C(C)NC(SCC(=O)Nc2cc(C)on2)=C(C#N)C1c1cccs1 (centres undefined),18.0,51.3*,-4.6,-0.5,32.1
CCOCCCNC(=O)c1ccc(Cn2c(=S)[nH]c3c([nH]c4ccc(OC)cc43)c2=O)cc1,14.5,-7.0,1.7,-6.4,0.1
Cn1c(=O)c2c(nc(SCCN3CCOCC3)n2Cc2ccccc2Cl)n(C)c1=O,6.3,-2.9,62.6*,6.5,-4.6
CCCC(C)(C)C(=O)N1CCC1(C)C(=O)Nc1cccc2ccccc12 (centres undefined),·,·,·,13.9,·
O=[N+]([O-])c1cccnc1N/N=C/c1ccccc1O,9.4,-34.0,43.4,50.7*,20.3
COc1cc(NC(=O)CCS(=O)(=O)c2ccc3nc(C)sc3c2)cc(OC)c1OC,·,·,-2.6,4.5,·
O=C(Nc1ccc2c(c1)OCCO2)C(C1CC1)N1CCN(c2ccc(C(F)(F)F)cn2)CC1 (centres undefined),·,·,·,-7.7,·
Nc1nc(-c2cccnc2)nc2sc3c(c12)CCCC3,5.9,-66.7,4.1,60.1*,48.7
CC(C)(C)c1ccc(/C=C/C(=O)NC2=NCCS2)cc1,27.7,2.8,-9.8,52.2*,33.6
SMILES,STAT3 inh,STAT1 inh,Platelet DG rel,C8 TRAIL sens,PPC-1+TRAIL kill
Cc1ccnc(N=O)c1,·,·,·,0.7,·
Cc1ccc(S(=O)(=O)/N=C(/Nc2cccc(O)c2)c2ccccc2)cc1,·,·,2.1,-4.9,·
CC(C)(C)N1C(=O)c2ccccc2NC(=O)C1C(=O)NCCc1ccccc1 (centres undefined),·,·,·,-1.5,·
O=C(Nc1cccc(Oc2ccccc2)c1)C1Cc2c(-c3ccccc3)ccnc2O1 (centres undefined),·,·,·,-16.0,·
CCCCCCc1cc2cc(C(=O)NCc3ccccc3)c(=N)oc2cc1O,23.5,7.4,2.6,4.4,14.3
COc1cccc(C(C(=O)NCC2CCCO2)N(C(=O)Cn2nnc3ccccc32)c2ccc(NC(C)=O)cc2)c1 (centres undefined),·,·,6.0,-3.0,·
Cc1c(Br)cccc1NC(=O)C1(C)CCN1Cc1ccc(OC(C)C)cc1 (centres undefined),·,·,·,4.8,·
CC(C)CC(=O)Nc1cccc(NC(=O)c2ccccc2Cl)c1,-4.5,-6.2,92.0*,-9.4,6.3
Oc1ccc(/C=N/Nc2nn3cnnc3c3ccccc23)cc1,·,·,9.7,62.6*,34.2
Cc1cc(-c2ccccc2)nc(Nc2nc3c(C)cccc3c(=O)[nH]2)n1,·,·,·,71.0*,·
COc1ccccc1N1CCN(C2=Nc3cccc4cccc2c34)CC1,22.0,-30.5,-4.1,66.8*,47.4
